The structures appear in SMILES notation. The campaign covered roughly 65,000 compounds. About 65 (0.1%) showed an effect of 50% or more. Shown is part of a subset that was picked to be rich in strong results.

In the assay the target is Tryptophan--tRNA ligase (Mycobacterium tuberculosis (strain ATCC 25618 / H37Rv)) (UniProt P9WFT3). As to the kind of experiment: Biochemical assay for Mt-TrpRS. In kind it is functional. Also noted: scale not given: direction of the effect not stated beside the values. The following applies: 10 µM.
Sequence of Tryptophan--tRNA ligase (Mycobacterium tuberculosis (strain ATCC 25618 / H37Rv)) (P9WFT3 whole entry): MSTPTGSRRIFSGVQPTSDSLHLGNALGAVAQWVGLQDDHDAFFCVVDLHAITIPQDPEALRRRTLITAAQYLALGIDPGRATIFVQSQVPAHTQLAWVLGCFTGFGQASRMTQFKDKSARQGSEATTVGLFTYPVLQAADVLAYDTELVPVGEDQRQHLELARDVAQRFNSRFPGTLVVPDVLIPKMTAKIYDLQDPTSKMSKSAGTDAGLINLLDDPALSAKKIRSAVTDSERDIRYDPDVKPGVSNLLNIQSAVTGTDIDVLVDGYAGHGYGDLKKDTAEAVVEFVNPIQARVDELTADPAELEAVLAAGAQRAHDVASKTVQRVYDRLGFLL
For the compound `COCC(=O)N1C[C@@H](c2cccc(F)c2)[C@H]2[C@H]1CCCCCN2C(C)=O`, the Percent Effect is 9.95%. The same measure for `O=C(C1=CCCC1)N1CCO[C@H]2[C@@H](OCC3CC3)CC[C@@H]21`: 0.105%; for `CC(c1nc(C2CC2)no1)N1CCN(c2ccc(C#N)cn2)CC1` (stereo not drawn): 0.106%; for `C=C(C)CN(CC)C(=O)c1cc(F)ccc1N1CCN(C)CC1`: 1.96%. Turning to `c1cnc(N2CCO[C@H]3CN(Cc4ccsc4)C[C@H]32)nc1`, the Percent Effect was -4.69%. The same measure for `Cc1ccccc1C1(C(=O)NCCN2CCCC2)CCOCC1`: 1.49%; for `CC(c1ccncc1)N1Cc2nc(N(C)C)ncc2C1=O` (stereo not drawn): 0.86%. The same measure for `COC(=O)c1ncccc1N1CCCCC1`: 0.136%. Regarding `N#Cc1cn[nH]c1NCc1cc(Br)ccc1O`, the Percent Effect was found to be 288%. On to `CN(C)C(=O)c1cncnc1-c1ccc(CNC(=O)C2CCCO2)cc1` (stereo not drawn), for which the Percent Effect was 59.1%. As for `CC(C)Cc1noc(CN2CCN(c3nccs3)CC2)n1`, the Percent Effect is -1.84%. On to `COc1cccc(OC)c1CNC(Cc1ccsc1)c1ccc(C)cn1` (stereo not drawn), for which the Percent Effect was -1.02%. The same measure for `Cc1csc(C(=O)NCCN2CCC(c3cccs3)CC2)c1`: 0.44%; for `CC(NC(=O)C1CCCCC1)c1cc(O)nc(-c2cccnc2)n1` (stereo not drawn): 0.0653%.

Turning to `O=C(c1ccccc1)N1CC[C@H]2C[C@H](c3nccs3)O[C@@H]2C1`, the Percent Effect was found to be 0.277%.

In the case of `COc1ccc(CN2C[C@@H]3OCCN(CC4CCCO4)[C@@H]3C2)cc1` (stereo partly drawn), the Percent Effect was 4.27%.

In the case of `c1cnnc(N2CCCC(NCc3nc(-c4ccco4)no3)C2)c1` (stereo not drawn), the Percent Effect was 90.8%. The same measure for `Cc1nn(C)c(C)c1C1COCCN1C(=O)c1ccc(Cl)o1` (stereo not drawn): 80.8%; for `CC(C)NC(=O)N1CCC2(CC1)C(=O)NCCN2Cc1ccccc1`: -4.29%; for `O=C(NCc1ccco1)[C@@H]1CCO[C@@H]2CCN(c3ncccn3)C[C@@H]21`: 3.59%. As for `CC(C)N1[C@H](CN2CCCC2)C[C@@H]2CN(C(=O)c3ccoc3)CC[C@@H]21`, the Percent Effect was 0.0969%. `CCc1noc(C)c1C(=O)N1CCCC1Cn1nc(C)cc1C` (stereo not drawn): the Percent Effect was 1.85%. In the case of `NCCN1C(=O)CC[C@H]2CN(Cc3ccc4occc4c3)CC[C@H]21`, the Percent Effect was 1.29%. The same measure for `CC(=O)N1CCC1c1nc(-c2ccc(C)s2)no1` (stereo not drawn): 13.1%; for `Fc1ccc(-c2nc(CN3CCCC3Cn3cncn3)co2)cc1` (stereo not drawn): 53.9%. Turning to `Cc1nn(C)c(N(C)C)c1CNCCS(C)(=O)=O`, the Percent Effect worked out at 57.4%. The same measure for `O=C(CC1CC1)N1CCC2(CC1)CN(Cc1cccnc1)C(=O)CO2`: -3.48%; for `Cc1cc(C)n(CC2CCCN2C(=O)Cc2c(C)noc2C)n1` (stereo not drawn): -1.17%. The same measure for `Cc1cccc(COC[C@]23COC[C@H]2CN(c2ncccn2)C3)n1`: -0.382%; for `CN(Cc1nnc2n1CCC2)C(=O)c1ccc2c(c1)OCO2`: -1.84%; for `CN(CC(=O)Nc1cccnc1)C1CCCN(c2cccnn2)C1` (stereo not drawn): 57.9%.

`c1ccc(CCN2CCOC(CNc3cccnn3)C2)nc1` (stereo not drawn): the Percent Effect is -2.61%.

With `Cn1cc(CCN2CCOC(CNc3cccnn3)C2)cn1` (stereo not drawn), the Percent Effect stood at 66%.

Take `CNC(=O)c1nc(CN2CCOC(C(F)(F)F)C2)no1` (stereo not drawn): the Percent Effect stood at 69.6%.

Consider `CN(C)C(=O)N[C@H]1CN(Cc2ccc3c(c2)OCO3)[C@@H]2CCCO[C@H]12`, for which the Percent Effect worked out at -1.66%. The same measure for `CNC(=O)N1CC[C@@H]2CN(CCc3cccc(OC)c3)S(=O)(=O)[C@@H]2CC1`: -3.31%. As to `COCCNC(=O)[C@H]1C[C@@H]2CCN(c3ccccc3)C[C@H]2O1`, the Percent Effect turned out to be 6.99%. The same measure for `CCS(=O)(=O)N1CCC[C@]2(C(=O)N(C)C)CN(c3ccccn3)C[C@@H]2C1`: -1.99%; for `CS(=O)(=O)NC[C@]12COC[C@H]1CN(C(=O)c1ccccc1)C2`: -5.18%; for `CN(Cc1nnc2n1CCC2)C(=O)c1ccc2c(c1)OCCO2`: 69.5%. As to `Cc1cccc(CN2CC[C@@H]3[C@@H]2CCN3C(=O)c2cc(C)on2)n1`, the Percent Effect is -0.968%. For the compound `O=C(COc1ccc(Cl)cc1)N1CCOCC1c1ncon1` (stereo not drawn), the Percent Effect was 3.96%.

On to `CSc1ccc(C(=O)N2CCOCC2c2c(C)nn(C)c2C)o1` (stereo not drawn), for which the Percent Effect was -3.05%.

Consider `Cc1cc(CN2CCN(C(=O)NCc3cccs3)CC2)no1`, for which the Percent Effect is -4.93%. `Cc1ccc(-c2noc(C3CCN3C(=O)c3ccn(C)n3)n2)s1` (stereo not drawn): the Percent Effect is -4.63%. Regarding `COCCN1CCC(NCc2cccc(F)c2)C1` (stereo not drawn), the Percent Effect is -5.04%. Turning to `COc1ccc(CN2C[C@H]3CN(c4cncnc4)C(=O)[C@H]3C2)cc1`, the Percent Effect turned out to be 0.241%. The same measure for `O=C(NCc1ccccc1)N1C[C@H]2CCN[C@H]2C1`: 2.62%; for `CCc1nc(CN(C)C2CCCN(c3cccnn3)C2)no1` (stereo not drawn): 10.3%.

Regarding `Cc1ncsc1C(=O)N(Cc1cccs1)C1CC1`, the Percent Effect was -1.87%. The same measure for `Cn1ccnc1CN1CCN2C[C@H](Oc3ccccc3)C[C@H]2C1`: 2.44%; for `COc1cc(Cl)ccc1C(=O)NCc1nncn1C`: -10.5%; for `O=C(C1CC1)N1CC[C@H]2[C@@H]1CCC(=O)N2c1ccccc1`: 6.13%. As to `O=C(NCC1=CCCCC1)C(c1cccnc1)N1CCCC1` (stereo not drawn), the Percent Effect was 51%. The same measure for `N#Cc1ccc(S(=O)(=O)NC(=O)C2CC(c3ccccc3)=NO2)cc1` (stereo not drawn): 0.0809%.

As to `Cc1cc(C)n(CC2CCCN2C(=O)c2c(C)noc2C)n1` (stereo not drawn), the Percent Effect came out at 66.8%. The same measure for `O=C(NCC1CC1)[C@@H]1CCO[C@@H]2CCN(Cc3ccco3)C[C@H]21`: 9.55%; for `CC(c1ccc2c(c1)OCO2)N1Cc2nc(N(C)C)ncc2C1=O` (stereo not drawn): 4.59%. Consider `CC(C)N1CCCC2(CCN(Cc3noc(C4CCCC4)n3)C2)C1=O` (stereo not drawn), for which the Percent Effect worked out at 54.2%. With `CCN1C[C@@H]2[C@@H](OC)CCN(C(=O)c3cc(C)nn3CC)[C@@H]2C1`, the Percent Effect was determined as -1.95%.

Consider `CN(Cc1cccnc1)C[C@H]1OC[C@@H]2CCN(C(=O)C3CC3)C[C@@H]21`, for which the Percent Effect was -1.23%. The same measure for `CCN1CCO[C@@H]2CN(C(=O)COC3CCCC3)C[C@@H]2C1`: 14.7%. The same measure for `CCCN(CC)c1ccc(C(=O)N2CCCC2c2cnn(C)c2)cn1` (stereo not drawn): -3.89%; for `CCCc1nnc(NC(=O)NC(C)Cn2cccn2)s1` (stereo not drawn): -6.24%. The same measure for `COc1ccccc1OCCc1nnc(NC(=O)C2CC23CCC3)s1` (stereo not drawn): 72.7%; for `Cc1cc(NC(=O)CN2CCc3cncnc3C2)on1`: 2.85%.

As for `Cc1ccc(N2C[C@H](C(=O)N3CCOCC3)[C@@H]3CCO[C@@H]3C2)nn1`, the Percent Effect was -1.89%. Regarding `COc1ccc(CN2C[C@@H]3CN(S(=O)(=O)C4CC4)C[C@@H]3C2=O)cc1`, the Percent Effect worked out at 2.34%. The same measure for `CCN(c1ccc(C(=O)N2CCCC2c2cnn(C)c2)cn1)C(C)C` (stereo not drawn): 64.8%; for `CC[S+](CC)[c-]1c(=O)[nH]c(=O)n(Cc2ccc(F)cc2)c1=O`: -5.58%; for `CCn1cc(NC(=O)NC(CO)Cc2c[nH]c3ccccc23)cn1` (stereo not drawn): 2.58%. Take `Fc1ccc(-c2nc(CN3CCCCC3Cn3cncn3)co2)cc1` (stereo not drawn): the Percent Effect is -4.8%. As to `CC(C(=O)NCc1ccc(N2CCCC2)nc1)S(C)(=O)=O` (stereo not drawn), the Percent Effect amounted to 59.5%.

Values taken from ChEMBL document CHEMBL3988442, “University of Dundee, Small-Polar-MMV Screening Library” (2021).
